Five compounds from PubChem BioAssay (NCATS) can be followed below.

Inconclusive results are not listed. The source made the active and inactive calls. Unless noted, the call rests on the fitted dose curve; in most records, active means well fitted curve in the direction sought with a large enough effect; inconclusive means small, poorly fitted or top-dose-only effect, or another doubt; inactive means no such curve, though single readings can be large; an effect the other way counts as inactive or inconclusive.

Experiment [1] addresses Thyroid hormone receptor beta (Homo sapiens) (UniProt P10828). Description: qHTS assay for small molecule agonists of thyroid hormone receptor beta signaling (AID 588545; calls by dose curve;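 further: 0% = DMSO only and 100% = 10 nM T3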). In outline: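 Efficacy and EC50 values derive from Hill fits of qHTS titration data, normalized to 10 nM T3 and DMSO-only wells. HEK 293 reporter cells were stimulated for 18 hrs at 37 C, with beta-lactamase activity measured by CCF4 fluorescence.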
In general terms: Quantitative high-throughput screening tests each substance at several concentrations.

Experiment [2] in a line: qHTS assay for small molecule antagonists of retinoid X receptor alpha signaling (AID 588546; active means well fitted inhibition curve with a large enough effect in the signal ratio, with a control signal flat, not every such curve was filed as active; the % refers to the signal ratio; further: potency means the concentration at half of the fitted maximal effect;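 on max response: cells stimulated with 9-cis-retinoic acid as agonist; on the % scale 0 is the no-effect control and ±100 the full control effect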). The conditions noted are these: HEK293T RXRa-UAS-bla, beta-lactamase ratio, antagonist mode; measured here: W530 green channel, cytotoxicity proxy. The gist of the method:
(§1)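 Beta-lactamase reporter inhibition, read as CCF4 fluorescence ratio (ex 405, em 460/530 nm) after 2 h at RT. HEK293T UAS-bla cells, 2500/well, were stimulated with 9-cis-RA at 500 or 100 nM final alongside test compound for 18 h at 37 C.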

Experiment [3] concerns the target Retinoic acid receptor RXR-alpha (Homo sapiens) (UniProt P19793). The description is as above. The conditions noted are these: HEK293T RXRa-UAS-bla, beta-lactamase ratio, antagonist mode. The gist of the method: as §1
The target of experiment [4] is Thyroid hormone receptor beta (Homo sapiens) (UniProt P10828). Description: qHTS assay for small molecule antagonists of thyroid hormone receptor beta signaling (AID 588547; active means well fitted inhibition curve with a large enough effect in the signal ratio, with a control signal flat, not every such curve was filed as active; the % refers to the signal ratio;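 further: cells stimulated with 0.4 nM T3 agonist during compound exposure; series mostly up to about 77 µM; on the % scale 0 is the no-effect control and ±100 the full control effect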). The conditions noted are these: TR-UAS-bla HEK293, beta-lactamase ratio, antagonist mode, 18 h. The gist of the method: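 TR-UAS-bla GripTite HEK293 cells in 2% charcoal/dextran FBS medium were preincubated 4 h at 37 C, given compound (0.59 nM to 92 uM) plus 0.4 nM T3 (final) for 18 h, then CCF4 for 2 h at RT; Hill fit gave IC50.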

Experiment [5] is described as follows: qHTS assay for small molecule agonists of the antioxidant response element (ARE) signaling pathway (AID 651741; active means well fitted activation curve with a large enough effect in the signal ratio; the % refers to the signal ratio; further: potency means the concentration at half of the fitted maximal effect; on activation: % of control where 0% means no effect). The gist of the method:
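Reporter: beta-lactamase under ARE, stably in HepG2. Exposure: 16 h, 37 C, compounds delivered in DMSO by pin tool after 5 h cell preincubation. Readout: FRET substrate fluorescence after 2 h at RT.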

Experiment [6] can be described thus: qHTS assay for small molecule activators of the p53 signaling pathway (AID 651743; active means well fitted activation curve with a large enough effect in the signal ratio, not every such curve was filed as active; the % refers to the signal ratio; further: series mostly up to about 92 µM; % of control where 0% means no effect). The conditions noted are these: HCT-116 p53RE-bla, beta-lactamase FRET ratio, 16 h; activation: stronger effect = higher value. The gist of the method:
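Agonist-mode quantitative HTS in HCT-116 cells carrying a p53-response-element beta-lactamase reporter; 16 h compound treatment at 37 C, then FRET substrate loading for 2 h at room temperature and fluorescence read.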

A short description of experiment [7]: qHTS assay for small molecule activators of the nuclear factor-kappa B (NF-kB) signaling pathway (AID 651749; active means well fitted activation curve with a large enough effect in the signal ratio; the % refers to the signal ratio; further: series mostly up to about 77 µM; % of control where 0% means no effect). The conditions noted are these: NF-kB-bla ME-180 cells, beta-lactamase FRET ratio, 16 h; activation: stronger effect = higher value. The gist of the method:
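Human ME-180 cervical cells with an NF-kB-bla construct; compounds added via 23 nL pin transfer, DMSO as vehicle; incubation 16 hr. Reporter activity measured by FRET disruption.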

Experiment [8] is described as follows: qHTS assay for environmental chemicals that activate the Aryl hydrocarbon Receptor (AhR) signaling pathway (AID 651777). Further: nearly all actives have a fitted effect of over 15% in size. Further: potency means the concentration at half of the fitted maximal effect. On activation: % of control where 0% means no effect. The conditions noted are these: 1A2-DRE human hepatoma cells, luciferase, 24 h; activation: stronger effect = higher value. In outline:
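Following a 24 hr incubation with test chemicals at 37 C and 5% CO2, 1A2-DRE human hepatoma cells received One-Glo reagent; after 30 min at room temperature, luciferase output reflected CYP1A2 induction via AhR.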

In experiment [9] the target is Peroxisome proliferator-activated receptor alpha (Homo sapiens) (UniProt Q07869). Nature of the experiment: qHTS assay for small molecule agonists of the peroxisome proliferator-activated receptor alpha (PPARalpha) signaling pathway (AID 651778). Further: % of control where 0% means no effect. The conditions noted are these: PathHunter PPARalpha complementation, chemiluminescence, 6 h; max response: stronger effect = higher value. The gist of the method: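 Cells plated at 2,000/well and held overnight at 37 C, 5% CO2, then compound added by pin tool for 6 hr; after PathHunter detection reagent and 60 min at room temperature, chemiluminescence from enzyme complementation was read.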

Experiment [10] in a line: qHTS assay for small molecule agonists of the antioxidant response element (ARE) signaling pathway measured by Nrf2-dependant transcriptional activity (AID 720636; active means well fitted curve in the direction sought with a large enough effect in the repeat runs; an effect the other way counts as inactive or inconclusive; further: potency means the concentration at half of the fitted maximal effect;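 on activation: HepG2 cells with an ARE-driven luciferase reporter; % of control where 0% means no effect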). In outline:
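ONE-Glo luminescence, read 30 min after reagent addition at room temperature, reflected ARE reporter activity in HepG2 cells that had been incubated with compound for 16 hr at 37 C in 1% dialyzed FBS.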

The nature of experiment [11]: qHTS assay for small molecule agonists of the antioxidant response element (ARE) signaling pathway measured by Nrf2-dependant transcriptional activity - cell viability counter screen (AID 720653; active means well fitted curve in the direction sought with a large enough effect in the repeat runs; an effect the other way counts as inactive or inconclusive; further: on the % scale 0 is the no-effect control and ±100 the full control effect). The conditions noted are these: ARE-bla HepG2 viability, CellTiter-Glo ATP luminescence, 16 h; max response: stronger effect = lower value. In outline:
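ARE-bla HepG2 cells (2,000/well) rested 5 hrs at 37C/5% CO2, then exposed to compounds in DMSO for 16 hrs. Viability was read in the same wells as intracellular ATP by luminescence, 30 min at room temperature after reagent addition.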

A short description of experiment [12]: qHTS assay for cell viability of HEK293 cells (AID 743288). Further: nearly all actives have a fitted effect of over 50% in size. Further: potency means the concentration at half of the fitted maximal effect. The conditions noted are these: ATP luminescence (CellTiter-Glo), 18 h; max response: stronger effect = lower value. In outline:
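HEK293, 18 h, 37 C, ATP luminescence. Cells at 2,000/well were allowed at least 5 h to settle before dosing; CellTiter-Glo developed 30 min at RT.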

Experiment [13] in a line: qHTS assay for cell viability of the p53RE-bla HCT-116 cell line (AID 743292). Further: on the % scale 0 is the no-effect control and ±100 the full control effect; nearly all actives have a fitted effect of over 55% in size. In outline:
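After plating at 4,000 cells per well and a 5 h rest at 37 C, HCT-116 cells carrying p53RE-bla received test chemicals in DMSO. Sixteen hours later at 37 C, CellTiter-Glo was added and luminescence recorded following 30 min at room temperature.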

Experiment [14] addresses Bile acid receptor (Homo sapiens) (UniProt Q96RI1). Nature of the experiment: qHTS assay for small molecule antagonists of farnesoid X receptor signaling (AID 588526; calls by dose curve; further: potency means the concentration at half of the fitted maximal effect). The gist of the method:
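Concentration-response titrations were fitted to the Hill equation for half-maximal inhibition and maximal response, with data normalised to 50 uM chenodeoxycholic acid and DMSO control wells. Cells: FXR-UAS-bla HEK293T, dialyzed FBS.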

The target is the same in experiment [15]. Description: qHTS assay for small molecule agonists of farnesoid X receptor signaling (AID 588527; calls by dose curve;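 further: series mostly up to about 77 µM; 0% = vehicle basal and 100% = reference agonist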). The conditions noted are these: HEK293T FXR-UAS-bla, beta-lactamase ratio, 16 h; activation: stronger effect = higher value. In outline: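 Read-out: beta-lactamase reporter fluorescence with CCF4 substrate in GeneBLAzer FXR-UAS-bla HEK293T cells, after 16 h compound exposure at 37 C. Response scaled between DMSO basal (0%) and chenodeoxycholic acid at 100 uM (100%).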

The target in experiment [16] is Glucocorticoid receptor (Homo sapiens) (UniProt P04150). Nature of the experiment: qHTS assay for small molecule agonists of glucocorticoid receptor signaling (AID 588532; active means well fitted curve in the direction sought with a large enough effect in the signal ratio, with a control signal flat; the % refers to the signal ratio;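 further: 100% = dexamethasone at 0.1 µM and 0% = DMSO only wells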). The conditions noted are these: HeLa MMTV-bla, beta-lactamase ratio, agonist, 18 h; activation: stronger effect = higher value, percent of dexamethasone control, DMSO zero. In outline:
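Titration series, up to 92 uM, applied to GRE-bla HeLa cells for 18 h at 37 C. Detection by CCF4 FRET substrate after 2 h at RT.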

In experiment [17] the target is Nuclear receptor subfamily 1 group I member 2 (Rattus norvegicus) (UniProt Q9R1A7). Description: qHTS assay for small molecule activators of the rat pregnane X receptor (rPXR) signaling pathway (AID 651751; call rule not given here; further: 0% is about no effect). The conditions noted are these: rPXR reporter cells, luciferase (One-Glo), 24 h.
Experiment [18] concerns the target Peroxisome proliferator-activated receptor delta (Homo sapiens) (UniProt Q03181). Description: qHTS assay for small molecule agonists of peroxisome proliferator-activated receptor delta signaling (AID 588534; calls by dose curve;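 further: 0% = DMSO basal wells and 100% = positive control agonist at 10 µM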). The gist of the method:
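Agonist-mode beta-lactamase reporter readout (CCF4 dye, 2 h at RT) after 18 h at 37 °C exposure to a titration; Hill-equation fitting gave EC50 and maximal response.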

Experiment [19] addresses Vitamin D3 receptor (Homo sapiens) (UniProt P11473). Description: qHTS assay for small molecule antagonists of vitamin D receptor signaling (AID 588541; calls by dose curve;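 further: receptor activated by calcitriol during compound treatment; series mostly up to about 77 µM; on the % scale 0 is the no-effect control and ±100 the full control effect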). In outline:
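VDR-UAS-bla HEK293T cells (2000/well, 2% charcoal-stripped FBS) were treated with titrated compounds plus 1-alpha,25-dihydroxyvitamin D3 (50 nM or 3 nM final) for 16 h at 37 C. CCF4 beta-lactamase fluorescence was read; Hill fits gave IC50.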

For experiment [20] the target is unchanged. Nature of the experiment: qHTS assay for small molecule agonists of vitamin D receptor signaling (AID 588543; calls by dose curve;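 further: 0% = DMSO basal and 100% = reference agonist control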). In outline:
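Measured: β-lactamase reporter activity (CCF4, 405 nm excitation, 460/530 nm emission) in HEK293T VDR-UAS-bla cells after 16 h compound exposure at 37 °C. Normalization against 50 nM 1α,25-dihydroxyvitamin D3 and DMSO; Hill-fit EC50.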

Chain of Glucocorticoid receptor (Homo sapiens) (P04150 whole entry, looked up): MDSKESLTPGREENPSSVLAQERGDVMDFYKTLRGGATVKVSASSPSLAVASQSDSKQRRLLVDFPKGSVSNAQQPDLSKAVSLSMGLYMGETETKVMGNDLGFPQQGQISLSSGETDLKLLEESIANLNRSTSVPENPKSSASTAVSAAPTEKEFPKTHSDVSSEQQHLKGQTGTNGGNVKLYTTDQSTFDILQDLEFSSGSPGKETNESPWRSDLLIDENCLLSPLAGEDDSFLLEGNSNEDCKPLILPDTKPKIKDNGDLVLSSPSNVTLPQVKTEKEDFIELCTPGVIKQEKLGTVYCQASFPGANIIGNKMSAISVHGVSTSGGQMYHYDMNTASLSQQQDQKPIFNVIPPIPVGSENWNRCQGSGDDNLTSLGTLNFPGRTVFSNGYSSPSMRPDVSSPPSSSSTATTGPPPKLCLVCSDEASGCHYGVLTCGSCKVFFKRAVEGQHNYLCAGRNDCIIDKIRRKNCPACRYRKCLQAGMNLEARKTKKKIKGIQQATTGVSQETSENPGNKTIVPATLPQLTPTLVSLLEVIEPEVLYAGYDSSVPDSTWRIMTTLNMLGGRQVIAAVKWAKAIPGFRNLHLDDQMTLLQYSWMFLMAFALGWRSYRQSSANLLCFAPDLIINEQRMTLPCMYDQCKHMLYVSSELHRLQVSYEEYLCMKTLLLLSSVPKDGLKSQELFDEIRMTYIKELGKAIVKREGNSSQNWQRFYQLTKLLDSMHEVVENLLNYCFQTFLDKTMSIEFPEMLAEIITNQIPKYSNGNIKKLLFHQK
Chain of Retinoic acid receptor RXR-alpha (Homo sapiens) (P19793 whole entry, looked up): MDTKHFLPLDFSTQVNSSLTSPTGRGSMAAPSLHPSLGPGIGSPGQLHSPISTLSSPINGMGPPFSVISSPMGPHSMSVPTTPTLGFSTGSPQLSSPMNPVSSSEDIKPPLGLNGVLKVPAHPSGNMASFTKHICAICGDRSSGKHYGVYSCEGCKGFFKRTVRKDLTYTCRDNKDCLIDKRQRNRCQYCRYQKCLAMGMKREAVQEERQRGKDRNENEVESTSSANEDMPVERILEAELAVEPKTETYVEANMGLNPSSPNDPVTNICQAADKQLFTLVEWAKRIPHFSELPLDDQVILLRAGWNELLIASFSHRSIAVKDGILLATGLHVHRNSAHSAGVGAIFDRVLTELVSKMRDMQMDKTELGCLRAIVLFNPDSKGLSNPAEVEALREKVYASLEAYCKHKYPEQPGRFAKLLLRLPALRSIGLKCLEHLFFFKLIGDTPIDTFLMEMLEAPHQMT
Chain of Vitamin D3 receptor (Homo sapiens) (P11473 whole entry, looked up): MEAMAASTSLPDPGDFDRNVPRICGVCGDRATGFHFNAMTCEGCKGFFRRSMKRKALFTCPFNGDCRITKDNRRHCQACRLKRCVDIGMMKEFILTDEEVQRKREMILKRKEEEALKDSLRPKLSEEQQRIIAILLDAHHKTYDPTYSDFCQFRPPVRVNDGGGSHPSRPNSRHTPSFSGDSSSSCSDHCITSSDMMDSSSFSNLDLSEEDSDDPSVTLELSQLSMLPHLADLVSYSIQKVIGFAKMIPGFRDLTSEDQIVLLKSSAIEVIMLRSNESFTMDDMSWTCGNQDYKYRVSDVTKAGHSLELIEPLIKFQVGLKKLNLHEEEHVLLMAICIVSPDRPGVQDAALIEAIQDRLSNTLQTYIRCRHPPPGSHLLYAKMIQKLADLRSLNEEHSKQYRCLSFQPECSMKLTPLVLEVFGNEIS
Chain of Peroxisome proliferator-activated receptor alpha (Homo sapiens) (Q07869 whole entry, looked up): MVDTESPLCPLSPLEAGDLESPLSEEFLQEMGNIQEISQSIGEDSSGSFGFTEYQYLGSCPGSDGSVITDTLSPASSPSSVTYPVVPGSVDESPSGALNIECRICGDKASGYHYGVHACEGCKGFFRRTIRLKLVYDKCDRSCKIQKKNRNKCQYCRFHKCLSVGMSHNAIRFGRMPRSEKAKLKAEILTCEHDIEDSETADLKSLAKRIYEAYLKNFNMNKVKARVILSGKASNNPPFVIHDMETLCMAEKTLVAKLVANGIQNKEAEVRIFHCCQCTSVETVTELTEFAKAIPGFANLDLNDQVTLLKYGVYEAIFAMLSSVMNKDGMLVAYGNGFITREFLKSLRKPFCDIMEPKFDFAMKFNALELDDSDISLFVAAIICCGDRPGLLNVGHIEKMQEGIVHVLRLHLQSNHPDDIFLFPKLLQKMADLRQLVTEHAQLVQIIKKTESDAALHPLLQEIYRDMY
Chain of Peroxisome proliferator-activated receptor delta (Homo sapiens) (Q03181 whole entry, looked up): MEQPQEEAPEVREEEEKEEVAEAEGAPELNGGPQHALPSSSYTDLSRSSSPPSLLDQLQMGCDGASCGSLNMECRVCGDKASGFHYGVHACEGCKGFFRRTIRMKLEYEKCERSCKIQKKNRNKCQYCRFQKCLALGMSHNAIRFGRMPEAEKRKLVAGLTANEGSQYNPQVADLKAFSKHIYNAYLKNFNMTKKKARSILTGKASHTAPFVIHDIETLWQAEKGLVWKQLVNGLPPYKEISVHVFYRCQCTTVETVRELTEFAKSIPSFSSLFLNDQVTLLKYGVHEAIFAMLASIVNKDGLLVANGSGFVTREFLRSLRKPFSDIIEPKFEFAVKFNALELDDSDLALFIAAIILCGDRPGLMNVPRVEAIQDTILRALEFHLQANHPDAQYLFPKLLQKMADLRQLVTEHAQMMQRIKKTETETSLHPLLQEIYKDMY
Chain of Thyroid hormone receptor beta (Homo sapiens) (P10828 whole entry, looked up): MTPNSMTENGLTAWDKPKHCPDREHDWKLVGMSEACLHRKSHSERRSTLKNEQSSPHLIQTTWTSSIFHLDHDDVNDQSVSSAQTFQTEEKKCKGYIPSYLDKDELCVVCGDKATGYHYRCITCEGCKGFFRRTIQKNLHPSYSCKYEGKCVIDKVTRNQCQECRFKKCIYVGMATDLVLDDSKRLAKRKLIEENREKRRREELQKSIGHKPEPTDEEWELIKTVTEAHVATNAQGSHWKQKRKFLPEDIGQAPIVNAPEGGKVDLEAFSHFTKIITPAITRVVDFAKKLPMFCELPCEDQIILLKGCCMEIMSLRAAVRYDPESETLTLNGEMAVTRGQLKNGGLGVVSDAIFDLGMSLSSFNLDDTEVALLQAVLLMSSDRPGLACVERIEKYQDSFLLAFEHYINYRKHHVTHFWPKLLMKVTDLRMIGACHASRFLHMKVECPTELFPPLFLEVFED
Chain of Bile acid receptor (Homo sapiens) (Q96RI1 whole entry, looked up): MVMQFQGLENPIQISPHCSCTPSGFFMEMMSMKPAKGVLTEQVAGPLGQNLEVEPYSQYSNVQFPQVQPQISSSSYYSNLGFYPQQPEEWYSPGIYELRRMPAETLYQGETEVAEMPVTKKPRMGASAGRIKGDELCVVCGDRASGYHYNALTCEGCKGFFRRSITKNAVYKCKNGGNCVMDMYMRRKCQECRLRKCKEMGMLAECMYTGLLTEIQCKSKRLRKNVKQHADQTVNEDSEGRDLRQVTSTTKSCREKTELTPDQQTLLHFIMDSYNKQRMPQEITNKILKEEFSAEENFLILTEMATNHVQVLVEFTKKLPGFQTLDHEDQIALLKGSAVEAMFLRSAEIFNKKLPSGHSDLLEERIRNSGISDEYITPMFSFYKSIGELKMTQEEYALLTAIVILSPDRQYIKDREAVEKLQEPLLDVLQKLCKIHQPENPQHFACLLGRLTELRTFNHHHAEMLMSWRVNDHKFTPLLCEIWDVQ
Chain of Nuclear receptor subfamily 1 group I member 2 (Rattus norvegicus) (Q9R1A7 whole entry, looked up): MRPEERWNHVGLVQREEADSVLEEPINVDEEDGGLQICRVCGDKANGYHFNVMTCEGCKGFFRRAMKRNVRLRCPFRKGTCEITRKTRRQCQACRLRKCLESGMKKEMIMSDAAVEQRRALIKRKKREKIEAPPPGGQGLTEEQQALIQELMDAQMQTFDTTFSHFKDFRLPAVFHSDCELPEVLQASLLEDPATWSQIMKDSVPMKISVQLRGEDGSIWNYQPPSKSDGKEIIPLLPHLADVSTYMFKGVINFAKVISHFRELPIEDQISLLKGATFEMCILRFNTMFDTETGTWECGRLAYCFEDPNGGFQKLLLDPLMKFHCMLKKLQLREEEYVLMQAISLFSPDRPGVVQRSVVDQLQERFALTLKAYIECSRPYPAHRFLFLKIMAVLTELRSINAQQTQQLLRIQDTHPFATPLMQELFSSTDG

With `COC(C)(C)CCC[C@H](C)C/C=C/C(C)=C/C(=O)OC(C)C`, the Potency result in experiment [1], in experiment [10] and in experiment [13] was “inactive” each time. Moreover, the max response in experiment [2] was -16.5%; in experiment [3], 6.26% (inactive); in [9] it was 0.0369% (inactive); in [11], -6.46% (inactive); in [12] it was -5.99% (inactive). The activity change % (negative = inhibition) in [4] is -10.3% (inactive). For the same compound, in experiment [5], the Potency was 68.6 µM (active). In addition, the results for the activation in [6], in experiment [7] and in experiment [8] were -4.16% (inactive), 0.706% (inactive) and -0.0877% (inactive), respectively.

As to `CC1COC(Cn2cncn2)(c2ccc(Oc3ccc(Cl)cc3)cc2Cl)O1` (centres undefined), the results for the Potency in experiment [14] and in experiment [3] were 44.7 µM (active) and 39.8 µM (active), respectively. Also, the activation in [15] was 3.21% (inactive); in experiment [16], -11.8% (inactive); in experiment [6] it was 12.1% (inactive); in experiment [8], 14.3% (inactive). Besides, the Potency entry in experiment [1], in experiment [10] and in experiment [13] was “inactive” each time. Further, the max response is 9.03% in [2], 6.01% (inactive) in experiment [9], -29.8% (inactive) in experiment [12] and -12.8% (inactive) in experiment [17].

Consider `CCS(=O)(=O)c1cccnc1S(=O)(=O)NC(=O)Nc1nc(OC)cc(OC)n1`, for which the Potency entry in experiment [14], in experiment [19], in experiment [1] and in experiment [13] was “inactive” throughout. In addition, the activation was 0.0623% (inactive) in [15], -0.845% (inactive) in [16], -3.66% (inactive) in experiment [6] and -1.37% (inactive) in [7]. Further, the compound was classed as inactive in experiment [18] and in experiment [20]. For the same compound, the max response is -3.64% in experiment [2]; 8.72% (inactive) in experiment [3]; -2.57% (inactive) in experiment [9]; 15.3% (inactive) in experiment [11]; -6.2% (inactive) in experiment [12]; -1.1% (inactive) in experiment [17]. The results for the Potency in experiment [5] and in [8] were 10.9 µM (active) and 31.6 µM (active), respectively.

`C=CC(=O)OCC(CC)(COC(=O)C=C)COC(=O)C=C`: the activation in experiment [16] is -13.7% (inactive); in experiment [7], 0.162% (inactive); in [8], 9.7% (inactive). Further, the outcome in experiment [18] and in [20] was inactive. Also, the max response is 23.9% in [2], -1.24% (inactive) in experiment [9], -3.3% (inactive) in [11] and -14.4% (inactive) in experiment [17]. Moreover, the Potency in experiment [5] was 34.4 µM (active); in experiment [10], 61.1 µM (active); in experiment [12], 50.1 µM (active). Moreover, the Potency entry in experiment [13] was “inactive”.

As for `CN/C(=N/[N+](=O)[O-])NCC1CCOC1` (centres undefined), the Potency result in [14], in experiment [19], in [1], in experiment [5], in [10] and in experiment [13] was “inactive” each time. The activation in experiment [15] was -2.75% (inactive); in [16], 0.122% (inactive); in [6], 3.08% (inactive); in [7], -0.877% (inactive); in experiment [8], -0.372% (inactive). Also, the result in [18] and in [20] was inactive. Also, the activity change % (negative = inhibition) in [4] was -1.83% (inactive). Further, the results for the max response in [9], in experiment [11] and in experiment [12] were -0.384% (inactive), -9.26% (inactive) and -6.54% (inactive), respectively.
